# PubChem BioAssay AID1030 (National Center for Advancing Translational Sciences (NCATS), 2008)
# In all, about 220,000 compounds went through this assay and about 16,000 (7.3%) were called active. About 25% were inconclusive and are not listed. Calls follow the shape of the dose curve; as a rule, active = well fitted inhibition curve with a large enough effect (not every such curve was filed as active); inconclusive = small, poorly fitted or top-dose-only effect, or another doubt; inactive = no such curve, though single readings can be large or run the other way. The entries come from a sample that favours actives as a whole.
# Target: Aldehyde dehydrogenase 1A1 (Homo sapiens) (UniProt P00352)
# Sequence (P00352 whole entry, looked up): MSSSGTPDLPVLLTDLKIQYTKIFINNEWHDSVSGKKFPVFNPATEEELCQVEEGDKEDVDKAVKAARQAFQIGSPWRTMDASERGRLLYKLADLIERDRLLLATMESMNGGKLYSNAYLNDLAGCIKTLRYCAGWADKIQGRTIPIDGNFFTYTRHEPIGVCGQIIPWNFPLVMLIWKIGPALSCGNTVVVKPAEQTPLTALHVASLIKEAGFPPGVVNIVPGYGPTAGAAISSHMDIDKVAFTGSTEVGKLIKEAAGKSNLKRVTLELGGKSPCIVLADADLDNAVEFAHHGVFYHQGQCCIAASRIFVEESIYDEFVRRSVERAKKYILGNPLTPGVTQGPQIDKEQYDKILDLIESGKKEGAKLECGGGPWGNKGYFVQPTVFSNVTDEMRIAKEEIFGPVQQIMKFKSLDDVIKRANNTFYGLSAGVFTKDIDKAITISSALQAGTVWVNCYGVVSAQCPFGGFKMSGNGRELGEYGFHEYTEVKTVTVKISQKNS
# Assay: qHTS Assay for Inhibitors of Aldehyde Dehydrogenase 1 (ALDH1A1);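 as to activity, negative = inhibition: plate controls were no enzyme wells and a reference inhibitor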
# Conditions: Purified ALDH1A1, NADH fluorescence, propionaldehyde substrate; series mostly up to 75.3 µM; activity, negative = inhibition: at the top concentration
# Potency is read from the fitted curve at half-maximal effect.
SMILES,Potency,"activity, negative = inhibition"
COc1ccc(Nc2ncc(F)c(N3CCOCC3)n2)cc1,,4% (inactive)
Cc1ccc(SCCC(=O)NCc2ccccn2)cc1,,22.3% (inactive)
C/C=C(\C)C(=O)NCCN1C2=NC[C@H](Cc3ccc(O)cc3)N2C[C@@H]1Cc1ccc(OC)cc1,,5.48% (inactive)
Cc1ccc(NC(=S)N(Cc2ccco2)C(C)c2cccs2)cc1 (configuration not stated),,9.71% (inactive)
CC1=C/C(=N\S(=O)(=O)c2ccccc2)C(C(C)C)=CC1=O,,-11.8% (inactive)
O=c1oc(-c2ccco2)nc2sc3c(c12)CCCCC3,,-4.5% (inactive)
COc1ccc(NC(=O)COc2ccc(C(=O)OCC(=O)N(C)C3CCS(=O)(=O)C3)cc2OC)cc1 (configuration not stated),,-5.23% (inactive)
CC(C)(C)c1cc(NC(=O)NN2CCOCC2)nn1-c1c(Cl)cc(Cl)cc1Cl,,-0.397% (inactive)
COc1ccc(CC(=O)N[C@@H](CCSC)c2nc3ccccc3[nH]2)cc1,8.91 µM (active),
CC(=O)N1CC(C)c2scc(C)[n+]2-c2ccccc21 (configuration not stated),,15.2% (inactive)
COc1ccccc1-c1nnc(NC(=O)c2cccc(N3C(=O)CCC3=O)c2)o1,,-5.89% (inactive)
COC(=O)c1ccc2c(=O)n(CC3CCCO3)c(=S)[nH]c2c1 (configuration not stated),1.78 µM (active),
CC(=O)Nc1cccc(C(=O)Nc2nc(C)cs2)c1,,-0.569% (inactive)
CCOc1cc(NC(=O)CCl)c(OCC)cc1NC(C)=O,25.1 µM (active),
COc1ccc(/C=C2\SC(=N)N(c3ccc(F)cc3)C2=O)cc1,,-5.39% (inactive)
Cc1ccccc1NC(=O)NNC(=O)OC(C)(C)C,,-0.0746% (inactive)
CCOCC(=O)Nc1cc(OC)c(Cl)cc1OC,,-7.89% (inactive)
Clc1cccc(-c2nc(NCC3CCCO3)c3ccccc3n2)c1 (configuration not stated),,7.84% (inactive)
O=C(CSc1ccc([N+](=O)[O-])cn1)Nc1ccc(N2CCOCC2)c(Cl)c1,22.4 µM (active),
CCOc1c2ccc(C(=O)NCc3ccc(OC(F)(F)F)cc3)cc2nn1C,3.16 µM (active),
COc1ccc(N(C(=O)c2cccnc2)S(=O)(=O)c2ccc3c(c2)n(C)c(=O)n3C)cc1,,-5.62% (inactive)
CC(=O)Nc1nc2ccccc2n1Cc1ccc(C)cc1,,0.717% (inactive)
O=C(N/C(=C\c1ccc(F)cc1)C(=O)N1CCCCCC1)c1ccccc1,,7.58% (inactive)
CCCCC(C(=O)OCC(=O)c1ccc(OC)cc1)N1C(=O)c2ccccc2C1=O (configuration not stated),,-1.59% (inactive)
CCCCN(CC)CCNC(=O)c1[nH]c(C)c(C(C)=O)c1C,10 µM (active),
CCCc1nc(NCc2ccc3c(c2)OCO3)c2nnn(Cc3ccccc3Cl)c2n1,,-3.33% (inactive)

SMILES,Potency,"activity, negative = inhibition"
CCOC(=O)C1Sc2[nH]c(=O)sc2C(c2ccc(Cl)cc2)C1C(=O)OCC (configuration not stated),11.2 µM (active),
COC(=O)CC1=NN(c2nc(C)cc(C)n2)C(=O)C1,,2.76% (inactive)
CC1CCc2sc(C(=O)N/N=C/C3CCCCC3)cc2C1 (configuration not stated),11.2 µM (active),
CCOc1ccc(NS(=O)(=O)c2cc(C)c(C)cc2C)cc1,7.94 µM (active),
CC(=O)NCCC(=O)Nc1nc(C)c(Cc2ccc3c(c2)OCO3)s1,,6.08% (inactive)
CCCCC/C=C\C/C=C\CCCCCCCCCC(=O)NCC(=O)O,,10.8% (inactive)
COc1ccc(OC)c2[nH]c(=O)c(CCNC(=O)C(=O)c3c[nH]c4ccccc34)cc12,,5.85% (inactive)
CCCC1NC(=S)NC(C)=C1C(C)=O (configuration not stated),,-5.57% (inactive)
CCCN1CCN(CCCNC(=O)CN2C(=O)COc3ccccc32)CC1,,-0.825% (inactive)
COc1ccc(-c2nc(CN3CCN(c4ncccn4)CC3)c(C)o2)cc1C,,7.29% (inactive)
C=CCc1cccc2cc(C(=O)Nc3ccc(NC(C)=O)cc3)c(=O)oc12,,1.3% (inactive)
Cc1cc(C)nc(NNC2=CC(=O)CC(C)(C)C2)n1,25.1 µM (active),
[O-][n+]1onc2c1CCc1[nH]c(-c3ccccc3)nc1-2,,16.4% (inactive)
CSCCC(NC(=O)c1ccc(=O)n(C)n1)c1nc2ccccc2[nH]1 (configuration not stated),,11.8% (inactive)
Cc1ccc(C2CCN(C(=S)Nc3cccc(Cl)c3)C2)cc1 (configuration not stated),,-1.08% (inactive)
Cc1ccc(Nc2cc(=O)n(C3CCCCC3)c(=O)[nH]2)cc1C,1 µM (active),
CCOC(=O)c1c(NC(C)=O)sc2c(O)c(Br)ccc12,,-12.2% (inactive)
CC(Oc1ccc(Cl)cc1Cl)C(=O)/C=C/N(C)C (configuration not stated),,-4.77% (inactive)
COCCn1c(C)cc(C2=NNC(=Nc3ccc(F)cc3)SC2)c1C,10 µM (active),
Cc1ccc(N=C2NC(=O)/C(=C/C=C/c3ccco3)S2)cc1C,7.94 µM (active),
COc1ccccc1N1CCN(C(=O)C(=O)N/N=C/c2ccccc2F)CC1,,-4.88% (inactive)
Cc1[nH]c2ccccc2c1SCC(=O)Nc1nccs1,,16.2% (inactive)
O=C(CSc1ccccc1F)NC1CCS(=O)(=O)C1 (configuration not stated),,3.62% (inactive)
CCOC(=O)NCc1ccc2c(c1)OCO2,,4.82% (inactive)
CC(=O)NC(CC(=O)O)c1ccc(F)cc1 (configuration not stated),,9.43% (inactive)
CCOC(=O)c1cc(-c2ccc(F)cc2)n(CC(=O)NCc2ccccn2)c1C,,5.04% (inactive)

SMILES,Potency,"activity, negative = inhibition"
Cc1coc2c(O)cc3c(c12)OC1(N2CCCCC2)C(=O)NCCCC31 (configuration not stated),20 µM (active),
O=C(Nc1ccc(Br)cn1)c1ccc([N+](=O)[O-])cc1Cl,,-6.95% (inactive)
NNC(=O)COc1ccc(C2SCCS2)cc1,3.98 µM (active),
O=c1cc(O)c(-c2cccc(C(F)(F)F)c2)c(Cl)[nH]1,,4.13% (inactive)
CCOC(=O)/C=c1\s/c(=C\c2ccc(C#N)cc2)c(=O)n1CC(=O)Nc1cccc(C)c1C,,1.24% (inactive)
O=C(OCc1ccccc1F)c1ccc2c(c1)OCCO2,,-11.3% (inactive)
Cc1c(NS(=O)(=O)c2ccc(NC3CCCC3)c([N+](=O)[O-])c2)c(=O)n(-c2ccccc2)n1C,,8.67% (inactive)
COCCCNC(=O)c1c(F)c(F)c(F)c(F)c1F,,9.81% (inactive)
Cc1ccc(NC(=O)Nc2ccccc2)c(Br)c1,,-2.88% (inactive)
Cc1ccc(-c2cc(C(=O)N3CCc4ccccc4C3)no2)cc1,,-6.72% (inactive)
Cc1ccc(Nc2nc(-c3sc(NC(=O)c4ccccc4)nc3C)cs2)cc1,20 µM (active),
CC(C)=C1SC(N2CCN(c3cccc(C)c3)CC2)=NC1=O,,-4.12% (inactive)
CCOC(=O)C1=C(C)NC(=O)N(C(C)=O)C1c1ccc(Cl)cc1 (configuration not stated),,-0.324% (inactive)
NC(=O)N1CCc2ccccc21,,-0.487% (inactive)
Cc1ccc(-c2nnn(CC(=O)N(Cc3ccco3)C(C(=O)NC(C)(C)C)c3ccncc3)n2)o1 (configuration not stated),,-10% (inactive)
CCOCCCNCc1ccc(OCc2ccc(F)cc2)c(OC)c1,,0.342% (inactive)
O=C(N/N=C/c1ccc([N+](=O)[O-])cc1)c1c[nH]c2ccccc12,,0.458% (inactive)
Cc1ccc(CNC(=O)c2cccnc2Cl)cc1,,11.7% (inactive)
O=C(CSc1nnnn1C1CCCC1)Nc1ccc2c(c1)OCCO2,6.31 µM (active),
Nc1[nH][nH]c(=O)c1N=Nc1ccc2c(c1)OCO2,,1.87% (inactive)
Cc1ccccc1N/N=C/c1ccc(N2CCOCC2)cc1,8.91 µM (active),
Cc1cccc(-n2c(=O)c3c(C)c(C)sc3n(CC(N)=O)c2=O)c1,,2.1% (inactive)
Cc1ccc(NC(=O)c2oc(=O)c3ccccc3c2-c2ccccc2)c(C)c1,,-15.4% (inactive)
Nc1nnc(SCC(=O)NC2CCCc3ccccc32)s1 (configuration not stated),,2.71% (inactive)
Cc1nnc(SCC2=C(C(=O)O)N3C(=O)C(NC(=O)Cn4nc(C)c(Cl)c4C)C3SC2)s1 (configuration not stated),,3.56% (inactive)
C/C(=N\NC(=O)c1cccc(N2CCCC2=O)c1)c1ccc(N)cc1,,-7.57% (inactive)

SMILES,Potency,"activity, negative = inhibition"
CCOC(=O)C1C(=O)NCC1c1ccccc1 (configuration not stated),,6.09% (inactive)
Cc1ccccc1CSc1nnc(-c2ccccc2)c(=O)[nH]1,,1.62% (inactive)
CC1CC(C)CN(S(=O)(=O)c2ccc(C(=O)NN3CCOCC3)cc2)C1 (configuration not stated),,-5.98% (inactive)
CCc1nc(C)cn1S(=O)(=O)c1cc(OC)c(C)cc1C,,3.56% (inactive)
COc1cccc(/C=C/C(=O)Nc2ccc3c(c2)OCCO3)c1,,-1.38% (inactive)
CCCn1nc(C(=O)N2CCCc3ccccc32)c2ccccc2c1=O,,0.156% (inactive)
Cc1ccc(Cl)cc1-c1ccc(/C=N/n2cnnc2)o1,,2.14% (inactive)
C=CCn1c(COc2ccccc2)nnc1SCC(=O)NCC(=O)OCC,,8.67% (inactive)
CN1CCN(C2=NCCO2)CC1,,4.37% (inactive)
COC(=O)c1cc(C(=O)OC)cc(N2C(=O)CC(N3CCN(c4ccccc4)CC3)C2=O)c1 (configuration not stated),31.6 µM (active),
COc1ccc2nccc(C(=O)O)c2c1,,9.43% [at 20.9 µM] (inactive)
Cc1ccc(S(=O)(=O)N2CCC(C(=O)OCC(=O)N3CC(=O)Nc4ccccc43)CC2)cc1,12.6 µM (active),
c1ccc2sc(NN=C3CCCC3)nc2c1,,-5.13% (inactive)
CCC(C)[C@@H](C(=O)N1CCNCC1)n1cc(CCCCN)nn1 (some centres not stated),,2.27% (inactive)
CN(CCc1ccccn1)C(=O)CCC1CCCN(Cc2ccccc2OC(F)F)C1 (configuration not stated),,11.8% (inactive)
Cc1ccc(/C=N/NC(=O)CNC(=O)COc2ccccc2)o1,,-8.24% (inactive)
O=C(N/N=C/c1ccc2c(c1)OCO2)C(=O)N1CCCC1,,14.1% (inactive)
CCOC(=O)c1sc(NC(=O)CSc2nnc(-c3ccco3)o2)c(C(=O)OCC)c1C,,-8.17% (inactive)
Oc1cc(O)c2c(c1)OC(c1ccc(O)c(O)c1)C(O)C2 (configuration not stated),10 µM (active),
CCOC(=O)C(=Cc1ccccc1OC)C(=O)OCC,,-3.21% (inactive)
CCc1ccccc1N1C(=O)C2C3CC(=O)C(c4ccccc43)C2C1=O (configuration not stated),,2.8% (inactive)
Cn1c(=O)[nH]c(=O)c2c1nc(Br)n2CCCCSc1nc2ccccc2o1,,-7.93% (inactive)
COCCN1C(=O)N[C@@H](CCc2ccccc2)[C@H](C(C)=O)[C@H]1C,,3.4% [at 13.5 µM] (inactive)
Cc1nn(-c2ccccc2)c(=O)c2noc(C)c12,,-1.15% (inactive)
